Menin-MLL TR inh: qHTS Assay for Inhibitors Targeting the Menin-MLL Interaction in MLL Related Leukemias: Competition With Texas Red Labeled MLL-derived Mutant Peptide; O00255; Menin + Texas Red MLL mutant peptide, fluorescence polarization; Potency, µM (doses to about 61.6 µM), for inactives: top-dose FP activity change, negative = inhibition, actives largely listed as inhibitors; hit rate 0.23% among 270,000; AID 1768, 2009; active means well fitted inhibition curve with a large enough effect in the polarisation, with a control signal flat, not every such curve was filed as active; inconclusive means small, poorly fitted or top-dose-only effect, or effect the other way, or a change in a side signal; inactive means no such curve, though single readings can be large or run the other way; the % refers to the polarisation; further: potency means the concentration at half of the fitted maximal effect; % of control where 0% means no effect
MLL CXXC-DNA inh: qHTS Fluorescence Polarization Assay for Inhibitors of MLL CXXC domain - DNA interaction; MLL-CXXC / FITC-HOXA9 DNA fluorescence polarization; Potency, µM (top dose mostly 115 µM), inactives show top-dose activity change, negative = inhibition, most hits filed as inhibitors; hit rate 0.037% among 290,000; active means well fitted inhibition curve with a large enough effect in the polarisation, with a control signal flat, not every such curve was filed as active; inconclusive means small, poorly fitted or top-dose-only effect, or effect the other way, or a change in a side signal; inactive means no such curve, though single readings can be large or run the other way; the % refers to the polarisation; further: potency means the concentration at half of the fitted maximal effect
Target sequence (Q03164 whole entry, looked up, the tested form may be a part): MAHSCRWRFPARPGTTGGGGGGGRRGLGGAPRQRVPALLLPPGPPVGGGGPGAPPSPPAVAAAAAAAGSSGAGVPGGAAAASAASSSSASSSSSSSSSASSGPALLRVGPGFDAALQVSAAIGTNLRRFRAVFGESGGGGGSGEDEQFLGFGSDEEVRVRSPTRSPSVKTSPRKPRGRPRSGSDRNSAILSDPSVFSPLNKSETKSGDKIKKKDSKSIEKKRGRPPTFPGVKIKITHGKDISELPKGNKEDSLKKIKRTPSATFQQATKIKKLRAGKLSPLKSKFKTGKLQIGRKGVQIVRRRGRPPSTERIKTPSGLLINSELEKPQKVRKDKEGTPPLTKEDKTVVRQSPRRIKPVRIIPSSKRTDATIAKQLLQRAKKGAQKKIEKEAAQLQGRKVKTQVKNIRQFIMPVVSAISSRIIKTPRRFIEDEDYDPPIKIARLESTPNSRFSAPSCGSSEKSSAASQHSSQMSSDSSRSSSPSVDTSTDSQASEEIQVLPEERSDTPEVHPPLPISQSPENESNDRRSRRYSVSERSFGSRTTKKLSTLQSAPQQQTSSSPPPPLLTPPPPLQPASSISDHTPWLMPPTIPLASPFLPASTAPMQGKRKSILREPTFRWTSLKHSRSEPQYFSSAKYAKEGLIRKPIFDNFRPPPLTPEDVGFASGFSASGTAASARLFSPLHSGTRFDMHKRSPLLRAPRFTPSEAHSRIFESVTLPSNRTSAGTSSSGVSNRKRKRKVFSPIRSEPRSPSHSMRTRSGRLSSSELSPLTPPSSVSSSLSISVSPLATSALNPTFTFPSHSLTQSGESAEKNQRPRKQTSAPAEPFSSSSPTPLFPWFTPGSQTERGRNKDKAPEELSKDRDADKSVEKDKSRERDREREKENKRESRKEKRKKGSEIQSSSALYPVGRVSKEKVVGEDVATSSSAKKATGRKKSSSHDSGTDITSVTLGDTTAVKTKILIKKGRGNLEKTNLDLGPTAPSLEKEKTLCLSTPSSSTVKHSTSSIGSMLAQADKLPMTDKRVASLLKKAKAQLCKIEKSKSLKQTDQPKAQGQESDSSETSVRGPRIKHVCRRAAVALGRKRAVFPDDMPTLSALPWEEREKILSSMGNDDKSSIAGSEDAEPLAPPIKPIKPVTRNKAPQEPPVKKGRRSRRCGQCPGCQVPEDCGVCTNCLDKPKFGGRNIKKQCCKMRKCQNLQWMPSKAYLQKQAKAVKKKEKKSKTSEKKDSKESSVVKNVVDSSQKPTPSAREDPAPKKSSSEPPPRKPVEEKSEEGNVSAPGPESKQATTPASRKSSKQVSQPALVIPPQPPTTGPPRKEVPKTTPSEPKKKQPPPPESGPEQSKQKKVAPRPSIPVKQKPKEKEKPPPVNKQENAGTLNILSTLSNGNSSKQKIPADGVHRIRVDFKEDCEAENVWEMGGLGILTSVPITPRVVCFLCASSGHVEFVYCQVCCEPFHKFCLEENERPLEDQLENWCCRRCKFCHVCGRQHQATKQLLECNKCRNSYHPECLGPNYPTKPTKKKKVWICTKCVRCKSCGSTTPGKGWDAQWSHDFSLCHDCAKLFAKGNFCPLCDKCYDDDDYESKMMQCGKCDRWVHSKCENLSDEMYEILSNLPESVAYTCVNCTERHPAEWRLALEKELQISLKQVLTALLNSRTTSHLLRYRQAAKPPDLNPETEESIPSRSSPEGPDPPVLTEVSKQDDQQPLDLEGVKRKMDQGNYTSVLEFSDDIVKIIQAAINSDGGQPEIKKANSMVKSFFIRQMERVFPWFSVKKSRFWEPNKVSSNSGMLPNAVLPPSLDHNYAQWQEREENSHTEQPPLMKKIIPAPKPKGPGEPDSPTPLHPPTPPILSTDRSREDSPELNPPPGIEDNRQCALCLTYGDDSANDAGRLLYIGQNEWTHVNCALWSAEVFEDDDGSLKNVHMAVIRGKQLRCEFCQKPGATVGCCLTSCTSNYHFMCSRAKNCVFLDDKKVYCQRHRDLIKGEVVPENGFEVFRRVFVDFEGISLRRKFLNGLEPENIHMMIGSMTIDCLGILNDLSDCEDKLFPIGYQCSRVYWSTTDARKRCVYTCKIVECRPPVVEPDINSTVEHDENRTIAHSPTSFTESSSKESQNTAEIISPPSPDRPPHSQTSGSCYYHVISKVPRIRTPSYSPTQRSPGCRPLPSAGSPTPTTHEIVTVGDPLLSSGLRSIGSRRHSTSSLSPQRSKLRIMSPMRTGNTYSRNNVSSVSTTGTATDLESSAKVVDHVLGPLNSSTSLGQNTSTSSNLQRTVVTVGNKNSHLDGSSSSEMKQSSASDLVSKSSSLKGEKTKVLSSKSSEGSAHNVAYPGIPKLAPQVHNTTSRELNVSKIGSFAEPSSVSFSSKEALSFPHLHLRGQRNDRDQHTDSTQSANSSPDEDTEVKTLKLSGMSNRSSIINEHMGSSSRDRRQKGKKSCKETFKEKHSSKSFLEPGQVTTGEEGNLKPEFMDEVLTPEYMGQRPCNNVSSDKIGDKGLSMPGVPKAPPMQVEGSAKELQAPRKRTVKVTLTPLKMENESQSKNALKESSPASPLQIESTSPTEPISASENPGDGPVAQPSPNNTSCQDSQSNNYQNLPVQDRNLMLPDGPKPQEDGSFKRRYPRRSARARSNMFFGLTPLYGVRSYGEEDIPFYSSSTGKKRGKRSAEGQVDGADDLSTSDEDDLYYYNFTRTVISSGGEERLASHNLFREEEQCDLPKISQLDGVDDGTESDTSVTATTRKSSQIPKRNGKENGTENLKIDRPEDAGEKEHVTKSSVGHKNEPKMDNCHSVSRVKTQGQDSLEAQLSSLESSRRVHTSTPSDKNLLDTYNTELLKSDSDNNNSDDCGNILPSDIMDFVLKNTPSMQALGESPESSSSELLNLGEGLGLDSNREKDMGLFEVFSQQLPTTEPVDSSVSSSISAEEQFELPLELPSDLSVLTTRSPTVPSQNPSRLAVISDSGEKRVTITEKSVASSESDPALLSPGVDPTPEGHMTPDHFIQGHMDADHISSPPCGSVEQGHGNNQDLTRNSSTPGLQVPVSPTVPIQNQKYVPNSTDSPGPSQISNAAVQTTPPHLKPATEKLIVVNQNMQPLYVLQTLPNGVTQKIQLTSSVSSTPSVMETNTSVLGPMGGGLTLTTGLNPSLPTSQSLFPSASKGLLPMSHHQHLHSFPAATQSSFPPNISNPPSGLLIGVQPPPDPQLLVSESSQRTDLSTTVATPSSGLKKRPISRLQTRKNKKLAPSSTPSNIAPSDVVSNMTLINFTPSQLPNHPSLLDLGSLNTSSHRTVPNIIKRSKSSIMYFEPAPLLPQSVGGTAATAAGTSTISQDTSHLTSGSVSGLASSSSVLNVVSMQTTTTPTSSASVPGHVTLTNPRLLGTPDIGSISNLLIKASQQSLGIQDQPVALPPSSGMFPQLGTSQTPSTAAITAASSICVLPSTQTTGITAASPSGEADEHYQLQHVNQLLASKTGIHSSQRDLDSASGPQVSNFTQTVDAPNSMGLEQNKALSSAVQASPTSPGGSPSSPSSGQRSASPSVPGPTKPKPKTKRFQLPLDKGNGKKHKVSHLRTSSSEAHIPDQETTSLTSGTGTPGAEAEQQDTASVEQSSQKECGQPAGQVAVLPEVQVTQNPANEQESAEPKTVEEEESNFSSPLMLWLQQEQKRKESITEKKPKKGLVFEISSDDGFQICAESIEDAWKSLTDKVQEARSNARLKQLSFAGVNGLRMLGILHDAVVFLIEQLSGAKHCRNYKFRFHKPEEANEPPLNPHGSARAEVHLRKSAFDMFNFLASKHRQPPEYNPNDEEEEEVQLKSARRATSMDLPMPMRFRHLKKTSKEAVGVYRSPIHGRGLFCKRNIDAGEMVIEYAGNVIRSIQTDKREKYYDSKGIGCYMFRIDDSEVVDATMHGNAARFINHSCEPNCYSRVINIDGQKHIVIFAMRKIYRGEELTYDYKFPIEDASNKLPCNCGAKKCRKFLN
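Steps: dispense CXXC domain solution (7 uM) → pin compounds or unlabeled HOX-A9 DNA control → 5 min ambient → add FLSN-HOX-A9 solution (50 nM) → spin → 30 min ambient → fluorescence polarization. Tris pH 7.5/NaCl/DTT/BSA buffer.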
Menin-MLL FL inh: qHTS Assay for Inhibitors Targeting the Menin-MLL Interaction in MLL Related Leukemias: Competition With Fluorescein Labeled MLL-derived Peptide; Fluorescence polarization, fluorescein-MLL peptide displacement from menin; FP activity change, % at 61.4 µM; 290,000 tested, under 10 active; AID 1766, 2009; active means well fitted curve in the direction sought with a large enough effect in the polarisation, not every such curve was filed as active; inconclusive means small, poorly fitted or top-dose-only effect, or effect the other way, or a change in a side signal; inactive means no such curve, though single readings can be large or run the other way; the % refers to the polarisation; further: % of control where 0% means no effect
* hit, by the source's call; [ ] = remark or other dose. Only a selection was taken, and hits are over-represented in it overall.

How did CCC1Cc2cc(O)ccc2C2=C1c1ccc(O)cc1CC2CC (stereo unspecified) do in these assays?
Menin-MLL TR inh: inconclusive; Menin-MLL FL inh: -1

What do the screens show for `CSCC[C@H](NC(=O)[C@H](Cc1ccccc1)NC(=O)[C@H](Cc1cnc[nH]1)NC(=O)CNC(=O)[C@@H](NC(=O)[C@H](C)NC(=O)[C@H](Cc1c[nH]c2ccccc12)NC(=O)[C@H](CC(C)C)NC(=O)[C@H](CC(N)=O)NC(=O)CN)[C@@H](C)O)C(N)=O`?
Menin-MLL TR inh: -13%; Menin-MLL FL inh: -6

Results for C/C(=N\NC(=O)c1cc(C)nc2ccccc12)c1ccco1 ?
Menin-MLL TR inh: -4%; MLL CXXC-DNA inh: -5%; Menin-MLL FL inh: 2

What do the screens show for `Cc1ccc(C2=NN(C(=O)c3cccs3)C(c3ccccc3O)C2)cc1` (stereo unspecified)?
Menin-MLL TR inh: inconclusive; MLL CXXC-DNA inh: -9%; Menin-MLL FL inh: 0

What do the screens show for `OCC(O)C(O)C(O)C(O)CO` (stereo unspecified)?
Menin-MLL TR inh: 11%; MLL CXXC-DNA inh: -1%; Menin-MLL FL inh: -14

What do the screens show for `Cn1ncc(Cl)c1C(=O)Nc1cccc(Cl)c1`?
Menin-MLL TR inh: -21%; MLL CXXC-DNA inh: 2%; Menin-MLL FL inh: -1

What do the screens show for `CCOC(=O)c1sc(NC(=O)CN2C(=O)c3cccc4cccc(c34)C2=O)nc1C`?
Menin-MLL TR inh: 4µM*; MLL CXXC-DNA inh: 26%; Menin-MLL FL inh: -1

What do the screens show for `COc1cc(/C=C2/C(=O)N(c3ccc(C)c(C)c3)N=C2C)cc([N+](=O)[O-])c1O`?
Menin-MLL TR inh: inconclusive; MLL CXXC-DNA inh: inconclusive; Menin-MLL FL inh: 3

What do the screens show for `COc1cccc(Nc2nc(-c3cccc(N4C(=O)c5ccccc5C4=O)c3)cs2)c1`?
Menin-MLL TR inh: 14µM*; MLL CXXC-DNA inh: 33%; Menin-MLL FL inh: 2

How did CCCCS(=O)(=O)N1C2=NC(C(=O)OC)=C(C(=O)OC)[C@@H]3N(C)c4ccccc4[C@]23C[C@H]1C(=O)OC do in these assays?
Menin-MLL TR inh: -2%[11.7 µM]; Menin-MLL FL inh: 0[11.7 µM]

How did Cc1noc(C)c1-c1ccc2ncnc(NC3CCCc4ccccc43)c2c1 (stereo unspecified) do in these assays?
Menin-MLL TR inh: -19%; Menin-MLL FL inh: -7

How did Clc1ccc(Oc2ncnc3oc(-c4ccccc4)cc23)cc1 do in these assays?
Menin-MLL TR inh: 10µM*; MLL CXXC-DNA inh: 7%; Menin-MLL FL inh: -2

What do the screens show for `Cc1cc(O)ccc1C1(c2ccc(O)cc2C)OC(=O)c2ccccc21`?
Menin-MLL TR inh: 20%; MLL CXXC-DNA inh: -5%; Menin-MLL FL inh: 3

How did N#Cc1sc2nc(-c3ccccc3)cc(C(F)(F)F)c2c1N do in these assays?
Menin-MLL TR inh: 18%; MLL CXXC-DNA inh: 6%; Menin-MLL FL inh: 4

What do the screens show for `O=C(Nc1ccc(C(=O)Nc2ccc(C(=O)Nc3ccc(S(=O)(=O)O)c4cc(S(=O)(=O)O)cc(S(=O)(=O)O)c34)cc2)cc1)Nc1ccc(C(=O)Nc2ccc(C(=O)Nc3ccc(S(=O)(=O)O)c4cc(S(=O)(=O)O)cc(S(=O)(=O)O)c34)cc2)cc1`?
Menin-MLL TR inh: 90%; Menin-MLL FL inh: 4

How did CCOc1ccccc1-n1nnnc1SCC(=O)Nc1cc(C)on1 do in these assays?
Menin-MLL TR inh: 23%; MLL CXXC-DNA inh: 1%; Menin-MLL FL inh: 6

What do the screens show for `COc1ccc(NS(=O)(=O)c2cccs2)cn1`?
Menin-MLL TR inh: 6%; MLL CXXC-DNA inh: -3%; Menin-MLL FL inh: -9

Results for COc1cc2c(cc1OC)C1O[C@](c3ccsc3)(C2)OC2=C1C(=O)CC(C)(C)C2 ?
Menin-MLL TR inh: 7%[11.7 µM]; MLL CXXC-DNA inh: 4%[23 µM]; Menin-MLL FL inh: -3[11.7 µM]

Results for CCc1ccc(CNc2ccc(O)cc2)cc1 ?
Menin-MLL TR inh: 35µM*; MLL CXXC-DNA inh: 3%; Menin-MLL FL inh: -2

How did CCOc1ccc(/C=C2/SC(=O)NC2=S)cc1 do in these assays?
Menin-MLL TR inh: inconclusive; MLL CXXC-DNA inh: -5%; Menin-MLL FL inh: inconclusive

How did Nc1ncnc2c1ncn2[C@@H]1O[C@H](C(=O)N2CCN(CC(=O)Nc3cccc4c3CNC4=O)CC2)[C@@H](O)[C@H]1O do in these assays?
Menin-MLL TR inh: 0%; Menin-MLL FL inh: 0

What do the screens show for `CN(C)c1ccc(NC(=O)N2CCOCC2)cc1`?
Menin-MLL TR inh: 20µM*; MLL CXXC-DNA inh: 6%; Menin-MLL FL inh: 0

Results for CCOC(=O)C(=Cc1ccc(F)cc1)C(=O)OCC ?
Menin-MLL TR inh: inconclusive; MLL CXXC-DNA inh: -2%; Menin-MLL FL inh: 3

Results for O=C(N/N=C\c1cn(-c2ccccc2)nc1-c1ccccc1)c1ccc2c(c1)OCO2 ?
Menin-MLL TR inh: 25µM*; MLL CXXC-DNA inh: 27%; Menin-MLL FL inh: 8

How did CC1(C)CC(Nc2ccc(Nc3ccccc3)cc2)CC(C)(C)N1 do in these assays?
Menin-MLL TR inh: 20µM*; MLL CXXC-DNA inh: -3%; Menin-MLL FL inh: 2

Results for Cc1cc(N2CCCC2)ccc1/C=C1/C(=O)N(C)C(=S)N1C ?
Menin-MLL TR inh: 22µM*; MLL CXXC-DNA inh: inconclusive; Menin-MLL FL inh: inconclusive

What do the screens show for `CCCCCCCCCCCCCCNCCO`?
Menin-MLL TR inh: 6%; MLL CXXC-DNA inh: 10%; Menin-MLL FL inh: -1

How did COc1ccc(C2/C=C\CN(C(=O)C3CCCCC3)C(C)C(=O)N2Cc2ccc(F)cc2)cc1 (stereo unspecified) do in these assays?
Menin-MLL TR inh: 5%; Menin-MLL FL inh: 3

Results for CCOc1cc(/C=C2\C(=O)NN(c3ccccc3)C2=O)cc([N+](=O)[O-])c1O ?
Menin-MLL TR inh: inconclusive; MLL CXXC-DNA inh: inconclusive; Menin-MLL FL inh: -7

How did C[C@@H](NCCCc1cccc(C(F)(F)F)c1)c1cccc2ccccc12 do in these assays?
Menin-MLL TR inh: 8%; MLL CXXC-DNA inh: 13%; Menin-MLL FL inh: 5

What do the screens show for `O=C(O)c1cc(N=Nc2ccc(O)c(C(=O)O)c2)ccc1O`?
Menin-MLL TR inh: 40µM*; MLL CXXC-DNA inh: -9%; Menin-MLL FL inh: -7

What do the screens show for `COc1cc(/C=C2\CC(C(C)(C)C)C/C(=C\c3cc(OC)c(OC)c(OC)c3)C2=O)cc(OC)c1OC` (stereo unspecified)?
Menin-MLL TR inh: 7.9µM*; MLL CXXC-DNA inh: inconclusive; Menin-MLL FL inh: -16

What do the screens show for `O=c1c(-c2ccccc2)n[nH]c2ccccc12`?
Menin-MLL TR inh: 3%; MLL CXXC-DNA inh: 9%; Menin-MLL FL inh: 2

What do the screens show for `CCCN1CCCc2ccccc21`?
Menin-MLL TR inh: 25µM*; MLL CXXC-DNA inh: -9%; Menin-MLL FL inh: 1

What do the screens show for `CCCCCCCCCCCCCCCC(=O)OCC(O)C1OC(=O)C(O)=C1O` (stereo unspecified)?
Menin-MLL TR inh: 16%; Menin-MLL FL inh: 2

Results for CO/N=C\CC(=O)Nc1ccc(Cl)c(Cl)c1 ?
Menin-MLL TR inh: 25µM*; MLL CXXC-DNA inh: -9%; Menin-MLL FL inh: 0

How did O=C1c2ccccc2-c2onc3c(N4CCN(CCO)CC4)cc(N4CCN(C(=O)c5ccco5)CC4)c1c23 do in these assays?
Menin-MLL TR inh: -3%; MLL CXXC-DNA inh: inconclusive; Menin-MLL FL inh: inconclusive

Screening data: PubChem BioAssay, National Center for Advancing Translational Sciences (NCATS)
